# PubChem BioAssay (Tox21)
# Inconclusive results are not listed. Unmarked numbers belong to inactive results. Calls follow the shape of the dose curve; as a rule, active = well fitted cell-killing curve with a large enough effect in the repeat runs; inconclusive = weak or mixed curves; inactive = no such curve, though single readings can be large or run the other way.
# Test: qHTS assay to identify small molecule antagonists of the peroxisome proliferator-activated receptor delta (PPARd) signaling pathway - cell viability counter screen (AID 743213); also: nearly all actives have a fitted effect of over 50% in size
# Conditions: PPARd-bla HEK293H viability, CellTiter-Glo luminescence, 17 h; series mostly up to 62 µM; viability change, negative = cytotoxic: at the top concentration
# Text: U.S. Tox21 Program National Center for Advancing Translational Sciences [NCATS] NIH Chemical Genomics Center [NCGC] U.S. Environmental Protection Agency [EPA] National Institutes of Environmental Health Sciences [NIEHS] National Toxicology Program [NTP] U.S. Food and Drug Administration [FDA] Tox21 Assay Overview: The peroxisome proliferator-activated receptors (PPARs) are lipid-activated transcription factors of the nuclear receptor superfamily with three distinct subtypes namely PPAR alpha, PPAR delta (PPARd) and PPAR gamma. All these subtypes heterodimerizes with Retinoid X receptor (RXR) and have different physiological functions. […] To identify the compounds that inhibit PPAR-delta signaling, GeneBLAzer PPAR delta UAS-bla HEK293H cell line (Invitrogen, Carlsbad, CA, USA) containing a beta-lactamase reporter gene under the control of an Upstream Activator Sequence (UAS) was used to screen the Tox21 compound library. The cytotoxicity of the Tox21 compound library against the PPARd-bla cell line was tested in parallel by measuring the cell viability using CellTiter-Glo assay (Promega, Madison, WI) in the same wells.
# Tox21 Assay Protocol Summary: PPARd-bla cells were dispensed at 3000 cells/5uL/well in 1536-well black wall/clear bottom plates using a Multidrop Combi (Thermo Fisher Scientific, Waltham, MA) dispenser. After the assay plates were incubated at 37 C and 5% CO2 for 5 h, 23 nL of compounds dissolved in DMSO, positive controls or DMSO only was transferred to the assay plate by a Pintool station (Kalypsys, San Diego, CA), followed by addition of 1ul L165041 (300 nM, final concentration in the wells). The assay plates were incubated at 37 C for 17 h, and then 1 uL of LiveBLAzerTM B/G FRET substrate was added using a Bioraptr Flying Reagent Dispenser (FRD) workstation (Beckman Coulter, Indianapolis, IN, USA). The assay plates were incubated at room temperature for 2 h and fluorescence intensity was measured by an Envision plate reader (PerkinElmer, Shelton, CT). For cell viability readout that measures cytotoxicity, 3 ul/well of CellTiter-Glo reagent was added into the assay plates using a Bioraptr FRD. After 30 min incubation at room temperature, the luminescence intensity in the plates was measured using a ViewLux plate reader (PerkinElmer).
# % is scaled to controls: 0 for no effect and ±100 for the full control effect.
row,Compound,"viability change, negative = cytotoxic"
1,CC(=O)/C=C/C1C(C)=CCC(C)C1(C)C (stereo not given),9.15%
2,Nc1cccc(O)c1,-7.67% [at 80.4 µM]
3,CN(C)CCOCCO,15%
4,O=C(O)Cc1ccc(Cl)cc1Cl,6.46%
5,CCN1CCc2nc(N)oc2CC1,27.1%
6,CCOC(=O)/C=C/c1ccccc1,-22.7%
7,CC(=C(CCOC(=O)C(C)C)SSC(CCOC(=O)C(C)C)=C(C)N(C=O)Cc1cnc(C)nc1N)N(C=O)Cc1cnc(C)nc1N,-16.3%
8,Nc1ccc([N+](=O)[O-])c(N)c1,8.36%
9,NC(CO)C(=O)NNCc1ccc(O)c(O)c1O (stereo not given),13.7%
10,NNc1nnc(NN)c2ccccc12,-23.7%
11,COc1ccc2nc(SCc3ncc(C)c(OC)c3C)[nH]c2c1,-8.18%
12,C=COCCOCCOCCOC=C,27.8%
13,O=C(O)CCSSCCC(=O)O,3.03% [at 80.4 µM]
14,CCOC(=O)c1ccc(OC(=O)CCCCCN=C(N)N)cc1,-6.86%
15,O=C(O)c1cc(Br)c(O)c(Br)c1,11.2%
16,Oc1ccccc1-c1nnco1,21.8%
17,Cc1ccsc1/C=C/C1=NCCCN1C,2.34%
18,BrCc1cccc(Oc2ccccc2)c1,29.4%
19,CCCCOC(=O)c1ccccc1,19.8%
20,COP(=O)(OC)OC(c1ccc(Cl)cc1)P(=O)(OC)OC (stereo not given),-5.89%

row,Compound,"viability change, negative = cytotoxic"
1,O=C(Nc1ccc(Cl)c(Cl)c1)C1CC1,0.795%
2,O=C(OCC(O)CO)c1ccccc1Nc1ccnc2c(C(F)(F)F)cccc12 (stereo not given),5.98%
3,O=C(O)Cc1cn(-c2ccccc2)nc1-c1ccc(Cl)cc1,6.48%
4,N#Cc1ccc(C(=O)O)cc1,14.2%
5,CCCCCCN,-5.05%
6,C[C@@H](Oc1ccc(CNC(=O)c2cccnc2Oc2ccc3c(c2)OCO3)c(F)c1)C(=O)O,-13.3%
7,CC(=O)Nc1ccc(S(=O)(=O)Nc2ccc([N+](=O)[O-])cc2)cc1,-0.497%
8,O=Cc1ccc(Cl)c(Cl)c1,7.17% [at 80.4 µM]
9,CC(C)=O,-10.8%
10,CCCCCCCCCCCCCC,-6.68%
11,C=C(C)C(=O)OCc1ccccc1,-4.04%
12,Cc1ccc(S(=O)(=O)O)c(C)c1,6.68%
13,CN1C(C)(C)CCCC1(C)C,3.8%
14,OCCN(CCO)c1cccc(Cl)c1,-2.52%
15,CC(C)(C)c1nnc(NS(=O)(=O)c2ccc(N)cc2)s1,13.7%
16,CCCCCCCCCC(C)=O,2.21% [at 80.4 µM]
17,CC(C)NCC(O)COc1ccc(COCCOC(C)C)cc1 (stereo not given),3.71%
18,O=S(=O)(O)c1cc(O)c2ccc(Nc3ccccc3)cc2c1,-12.5%
19,NCCN1CCOCC1,-0.539%
20,CCCCNC1CC(C)(C)NC(C)(C)C1,-2.89%
